In experiment [1] the target is Glutathione peroxidase 1 (Homo sapiens) (UniProt P07203). The experiment is described as follows: Primary qHTS Assay for Inhibitors of Recombinant Selenoprotein Glutathione Peroxidase 1 (GPX1) (AID 1845191). Further: nearly all actives have a fitted effect of over 65% in size. The procedure, abridged:
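10 nM GPX1 + cpd, 30 min RT; start w/ 1 mM GSH, 0.5 mM cumene hydroperoxide, 0.5 mM NADPH, 100 nM GR, 0.01% BSA; buffer 50 mM Tris-HCl pH 7.5, 2 mM EDTA, 150 mM NaCl; Fl 340/450, 0 & 15 min.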
A general note: qHTS replaces the single test concentration by a dilution series.

Experiment [2] concerns the target Phospholipid hydroperoxide glutathione peroxidase GPX4 (Homo sapiens) (UniProt P36969). Nature of the experiment: Primary qHTS Assay for Inhibitors of Recombinant Selenoprotein Glutathione Peroxidase 4 (GPX4) (AID 1845192). Further: nearly all actives have a fitted effect of over 65% in size. Further: potency means the concentration at half of the fitted maximal effect. On activity change, negative = inhibition: series mostly up to about 50 µM; on the % scale 0 is the no-effect control and ±100 the full control effect. The procedure, abridged: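 NADPH consumption, followed by fluorescence at 340/450 nm between 0 and 15 min, reports GPX4 activity via coupled glutathione reductase (100 nM). Enzyme 200 nM was pre-exposed to compound 30 min; 0.5 mM cumene hydroperoxide and 1 mM GSH served as substrates.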

Experiment [3] has as its target Luciferin 4-monooxygenase (Photinus pyralis) (UniProt P08659). The experiment is described as follows: Primary firefly luciferase (FLuc) qHTS assay for identification of artifact compounds. (AID 1845220). Further: nearly all actives have a fitted effect of over 60% in size.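 On activity change, negative = inhibition: series mostly up to about 54 µM; plate controls were DMSO vehicle for no effect and no enzyme for full effect.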 In short, it runs like this:
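FLuc 10 nM; luciferin 10 uM; ATP 10 uM; Tris-acetate pH 7.6, Mg-acetate 10 mM; 15 min RT preincubation; 5 min reaction; luminescence.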

A short description of experiment [4]: Primary fluorescence-based thiol-reactive (MSTI) qHTS assay for identification of artifact compounds. (AID 1845221). Further: nearly all actives have a fitted effect of over 65% in size. Further: potency means the concentration at half of the fitted maximal effect.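 On activity change, negative = thiol reactive: series mostly up to about 54 µM; thiol-reactive compounds lower the probe fluorescence signal.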 The procedure, abridged: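 Reactivity toward the thiol probe MSTI (4 uM) is scored by fluorescence at Ex/Em 525/598 nm after 1 h at room temperature. Acetyl-MSTI and MSTI define the activity scale.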

Each structure is given as a SMILES string. Where “and” joins values, the source holds several entries; their conditions need not be identical. Equal values may be shown once. Records with an inconclusive call do not appear. Where a structure was tested more than once in an assay, its records may differ in their call. Calls of active or inactive are those of the source. The call rests on the fitted dose curve; in most records, active means well fitted curve in the direction sought with a large enough effect; inconclusive means small, poorly fitted or top-dose-only effect, or another doubt; inactive means no such curve, though single readings can be large; an effect the other way counts as inactive or inconclusive.

Sequence of Phospholipid hydroperoxide glutathione peroxidase GPX4 (Homo sapiens) (P36969 whole entry, looked up): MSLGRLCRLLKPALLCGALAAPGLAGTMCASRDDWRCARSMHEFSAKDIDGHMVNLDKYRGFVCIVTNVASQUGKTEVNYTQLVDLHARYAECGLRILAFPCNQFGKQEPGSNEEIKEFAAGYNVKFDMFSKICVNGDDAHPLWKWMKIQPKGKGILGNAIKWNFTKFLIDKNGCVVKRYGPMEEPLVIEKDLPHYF
Sequence of Glutathione peroxidase 1 (Homo sapiens) (P07203 whole entry, looked up): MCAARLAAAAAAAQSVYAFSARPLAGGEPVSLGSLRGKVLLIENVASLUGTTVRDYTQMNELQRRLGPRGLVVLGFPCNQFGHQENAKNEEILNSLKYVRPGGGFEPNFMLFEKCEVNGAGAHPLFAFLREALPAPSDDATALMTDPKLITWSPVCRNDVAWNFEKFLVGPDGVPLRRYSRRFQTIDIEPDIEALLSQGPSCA

In the case of `CC(=O)O[C@@H]1[C@H](OC(C)=O)C[C@@]2(C)C(CC[C@@H](C)[C@]23Cc2c(O)cc4c(c2O3)CN([C@@H](CCC(=O)O)C(=O)O)C4=O)C1(C)C` (stereo partly drawn), the Potency result in experiment [1], in experiment [2], in experiment [3] and in experiment [4] was “inactive” each time.

Regarding `COC(=O)C1=CO[C@@H](O[C@@H]2O[C@H](CO)[C@@H](O)[C@H](O)[C@H]2O)[C@@H]2[C@@H](C)[C@@H](O)C(O)[C@H]12` (stereo partly drawn), the Potency entry in experiment [1], in experiment [2], in experiment [3] and in experiment [4] was “inactive” in each case.

As to `C=C1C(=O)O[C@@H]2C[C@]3(C)[C@@H](CCC(C)=O)[C@@H]3C[C@H]12`, the Potency result in experiment [1], in experiment [2], in experiment [3] and in experiment [4] was “inactive” in each case.

Regarding `O=C1C(Cl)=C(N2CCOCC2)C(=O)N1c1ccc(Cl)c(Cl)c1`, the Potency entry in experiment [1], in experiment [2], in experiment [3] and in experiment [4] was “inactive” in each case.

Regarding `C=C1CC[C@@H]2C(C)(C)CCC[C@@]2(C)[C@@H]1CC/C(=C/C(=O)OC)COC(C)=O`, the Potency result in experiment [1], in experiment [2], in experiment [3] and in experiment [4] was “inactive” throughout.

As for `CC1OC(OC2CCC3(C)C(CCC4(C)C3C=CC35OCC6(CCC(C)(C)CC63)CCC45C)C2(C)CO)C(OC2OC(CO)C(O)C(O)C2O)C(O)C1OC1OC(CO)C(O)C(O)C1O` (stereo not drawn), the Potency result in experiment [1] and in experiment [2] was “inactive” in each case. The activity change, negative = inhibition in experiment [3] was 1.11% [at 11.6 µM] (inactive). Also, the activity change, negative = thiol reactive in experiment [4] is 34% [at 11.5 µM] (inactive).

`CC1(C)OC(=O)CC(O)C2(C)C1CC(=O)C1(C)C2C(O)CC2(C)C(c3ccoc3)OC(=O)C3OC321` (stereo not drawn): the Potency result in experiment [1], in experiment [2], in experiment [3] and in experiment [4] was “inactive” in each case.

For the compound `CC(=O)O[C@@]1(C)[C@@H]2CC(=C(C)C)C(=O)C[C@@]2(C)CC[C@H]1OC(=O)C1(C)OC1C` (stereo partly drawn), the Potency result in experiment [1], in experiment [2], in experiment [3] and in experiment [4] was “inactive” throughout.

For `C[C@@H]1O[C@@H](OC2C(CO)OC(OCC3OC(OC(=O)[C@]45CCC(C)(C)CC4C4=CCC6[C@@]7(C)CC[C@@H](O)[C@](C)(C(=O)O)C7CC[C@@]6(C)[C@]4(C)CC5)C(O)C(O)C3O)C(O)C2O)[C@H](O)[C@H](O)[C@H]1O` (stereo partly drawn), the Potency result in experiment [1] and in experiment [2] was “inactive” in each case. Moreover, the activity change, negative = inhibition in experiment [3] was -1.59% [at 11.6 µM] (inactive). The activity change, negative = thiol reactive in experiment [4] is 268% [at 11.5 µM] (inactive).

With `C=C1CC2C3(C)C=CC(=O)OC(C)(C)C3CC(OC(C)=O)C2(C)C2C(=O)OC(C)C(=O)C12C` (stereo not drawn), the Potency entry in experiment [1], in experiment [2], in experiment [3] and in experiment [4] was “inactive” throughout.

Turning to `COc1c2cc(c(O[C@@H]3O[C@H](CO)[C@@H](O)[C@H](O)[C@H]3O)c1OC)CCCCC(O)CCc1ccc(O)c-2c1` (stereo partly drawn), the Potency result in experiment [1], in experiment [2] and in experiment [3] was “inactive” throughout. For the same compound, in experiment [4], the Potency is 6.53 µM (active).

In the case of `CC1=CC(=O)[C@]2(O[C@@H]3O[C@@H](C)[C@H](O)[C@@H](O)[C@H]3O)C=CO[C@@H](O[C@@H]3O[C@H](CO)[C@@H](O)[C@H](O)[C@H]3O)[C@H]12`, the Potency entry in experiment [1], in experiment [2] and in experiment [3] was “inactive” throughout. In experiment [4], the Potency is 5.82 µM (active).

`O=C(O)CC(CCc1ccccc1)OC1OC(CO)C(O)C(O)C1O` (stereo not drawn): the Potency result in experiment [1], in experiment [2] and in experiment [3] was “inactive” each time. Moreover, the Potency in experiment [4] is 5.21 µM (active).

Turning to `CC1CCC2(NC1)OC1C(O)C3C4CCC5CC(O[C@@H]6O[C@H](CO)[C@@H](O)[C@H](O)[C@H]6O[C@@H]6O[C@@H](C)[C@H](O)[C@@H](O)[C@H]6O)CCC5(C)C4CCC3(C)C1C2C` (stereo partly drawn), the Potency result in experiment [1], in experiment [2], in experiment [3] and in experiment [4] was “inactive” in each case.

Consider `Cc1cc(-n2c(=O)[nH]c(=O)n(C)c2=O)ccc1Oc1ccc(SC(F)(F)F)cc1`, for which the Potency result in experiment [1], in experiment [3] and in experiment [4] was “inactive” throughout. The Potency result in experiment [2] is “inactive and 15.8 µM (active)”.

As for `CC1(C(=O)O)CCCC2(C)C3CCC4CC3(CCC12)CC4C(=O)O` (stereo not drawn), the Potency entry in experiment [1], in experiment [2], in experiment [3] and in experiment [4] was “inactive” each time.

Regarding `CC(O)C(=O)/C=C/C=C/C(=O)OC1C=C2COC(=O)C2(O)C2(C)CCCC(C)(C)C12` (stereo not drawn), the Potency result in experiment [1], in experiment [2], in experiment [3] and in experiment [4] was “inactive” throughout.

In the case of `COc1ccc(-n2[nH]c3c(cnc4ccccc43)c2=O)cc1`, the Potency entry in experiment [1], in experiment [2] and in experiment [3] was “inactive” throughout. Further, the Potency in experiment [4] was 4.74 µM (active).

Regarding `CC1(C)CCCC2(C)c3c4c(c(=O)oc(=O)c3=CCC12)=CCC1C(C)(C)CCCC41C` (stereo not drawn), the Potency result in experiment [1], in experiment [2], in experiment [3] and in experiment [4] was “inactive” in each case.

On to `CCNC(=O)C1CC(F)(c2ccc(CN3CCCC3)c(F)c2)C1` (stereo not drawn), for which the Potency result in experiment [1], in experiment [2], in experiment [3] and in experiment [4] was “inactive” each time.

With `FC(F)(F)Oc1ccc(-c2ccc3nnc(C(F)(F)F)n3c2)cc1`, the Potency entry in experiment [1], in experiment [2], in experiment [3] and in experiment [4] was “inactive” in each case.

On to `Cc1oc2nc3c(c(NC(=O)CN4CCCC4=O)c2c1C)CCCC3`, for which the Potency result in experiment [1], in experiment [2], in experiment [3] and in experiment [4] was “inactive” in each case.
